Rows were chosen to be rich in hits. Some 11% of all compounds tested hit in one or more screens of this group.
PI5P4K alpha inh: blocks human PI5P4K alpha kinase activity | AID 652105 | 330,000 tested, 1.2% active | max response, % | PI5P4Kalpha enzyme, ADP-Glo luminescence, 60 min; hits give low values; active = max response of -50% or lower; inconclusive = between -30% and -50%; inactive = -30% or higher; note: value at the top dose of about 77 µM; % is set by controls: 0 for no effect and ±100 for the full control effect
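Compounds were pin-transferred onto PI5P4Kalpha and substrate in HEPES pH 7.4 buffer with EGTA, CHAPS and 5% DMSO. ATP (5 microM final) started the reaction, which ran 60 minutes at room temperature before ADP-Glo detection.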
HP1b chromo inh: blocks HP1-beta chromodomain binding to methylated histone tails. Potency, µM (series often up to 114 µM), inactives show at the top dose activity change, negative = inhibition, usual class: inhibitors. AID 540317. 390,000 tested, 0.56% active. AlphaScreen HP1-beta / biotin-H3K9me3 peptide binding. P83916; note: potency is the fitted concentration of half-maximal effect; nearly all actives have a fitted effect of over 70% in size
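Compound inhibition of the preformed complex between 50 nM HP1-beta and 50 nM biotinylated H3K9me3 peptide was read by AlphaScreen. Buffer was PBS pH 7.4 with 0.01% Tween-20. Incubations ran 30 min at room temperature, with 10 ug/mL donor/acceptor beads.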
BAZ2B inh: BAZ2B (human) inhibition; 360,000 tested, 4.4% active; Q9UIF8; AlphaScreen BAZ2B-H3K14Ac peptide displacement; Potency, µM (top dose mostly 114 µM), for the others: at the highest dose activity change, negative = inhibition, actives largely listed as inhibitors; note: potency is the fitted concentration of half-maximal effect; % is set by controls: 0 for no effect and ±100 for the full control effect; nearly all actives have a fitted effect of over 60% in size
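AlphaScreen displacement: compounds (up to 110uM) incubated 30 min at room temperature with a preformed 50 nM BAZ2B/50 nM biotinylated H3K14Ac peptide complex in PBS pH 7.4 with Tween-20. Donor and acceptor beads at 10 ug/mL final added, 20 min light-protected before reading.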
JMJD2A Tudor: blocks the human JMJD2A Tudor domain | O75164 | AlphaScreen JMJD2A-Tudor / H3K4me3 peptide binding | Potency, µM (highest dose often 114 µM), without a hit: at the top dose activity change, negative = inhibition, most hits filed as inhibitors | 390,000 tested, 4.4% active; note: potency is the fitted concentration of half-maximal effect; % is set by controls: 0 for no effect and ±100 for the full control effect; nearly all actives have a fitted effect of over 50% in size
L3MBTL1 inh: blocks human L3MBTL1; Potency, µM (highest dose often 57.1 µM), for inactives: at the highest dose activity, negative = inhibition, usual class: inhibitors; AlphaScreen L3MBTL1–H3K9me1 peptide binding; Q9Y468; 230,000 tested, 0.66% active; note: potency is the fitted concentration of half-maximal effect; % is set by controls: 0 for no effect and ±100 for the full control effect; nearly all actives have a fitted effect of over 60% in size
Target sequence (Q9Y468 whole entry, looked up): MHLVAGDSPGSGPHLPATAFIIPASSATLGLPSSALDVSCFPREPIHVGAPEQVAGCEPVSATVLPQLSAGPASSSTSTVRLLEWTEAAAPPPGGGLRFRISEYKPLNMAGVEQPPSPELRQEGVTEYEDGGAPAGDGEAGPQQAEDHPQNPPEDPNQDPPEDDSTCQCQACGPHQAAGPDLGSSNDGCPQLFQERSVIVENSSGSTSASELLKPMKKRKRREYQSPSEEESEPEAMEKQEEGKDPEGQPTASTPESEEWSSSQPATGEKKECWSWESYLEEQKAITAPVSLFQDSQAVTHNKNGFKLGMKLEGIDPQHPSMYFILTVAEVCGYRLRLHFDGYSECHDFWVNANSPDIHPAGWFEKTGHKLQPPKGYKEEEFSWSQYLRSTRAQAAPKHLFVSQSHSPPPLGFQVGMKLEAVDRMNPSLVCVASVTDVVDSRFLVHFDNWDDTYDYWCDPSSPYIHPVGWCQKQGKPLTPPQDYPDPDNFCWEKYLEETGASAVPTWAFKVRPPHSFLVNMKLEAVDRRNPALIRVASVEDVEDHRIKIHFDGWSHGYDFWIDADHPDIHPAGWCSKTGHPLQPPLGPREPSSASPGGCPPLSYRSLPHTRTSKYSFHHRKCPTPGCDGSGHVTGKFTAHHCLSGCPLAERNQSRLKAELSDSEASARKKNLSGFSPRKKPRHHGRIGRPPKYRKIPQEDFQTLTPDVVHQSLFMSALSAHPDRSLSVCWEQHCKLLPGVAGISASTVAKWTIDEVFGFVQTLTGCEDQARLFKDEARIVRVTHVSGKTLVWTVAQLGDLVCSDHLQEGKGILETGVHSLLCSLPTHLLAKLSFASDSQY
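AlphaScreen proximity signal between nickel-chelate acceptor and streptavidin donor beads (final 10 ug/mL) reports binding of 50 nM L3MBTL1 to 75 nM biotin-H3 K9me1 peptide; complex incubated with compounds 30 min at room temperature; cefsulodin titration as control.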
G9a block: blocks human histone lysine methyltransferase G9a. 350,000 tested, 8.8% active. Q96KQ7. Potency, µM (series often up to 102 µM), inactives show at the top dose activity, negative = inhibition, usual class: inhibitors. G9a H3K9 monomethylation, AlphaScreen, 2 h; note: potency is the fitted concentration of half-maximal effect; % is set by controls: 0 for no effect and ±100 for the full control effect; nearly all actives have a fitted effect of over 75% in size
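Using a bead-based AlphaScreen, monomethylated H3K9 product from 2 h room-temperature reactions (G9a 20 nM, peptide 500 nM, SAM 20 uM) was detected with 0.5 ug/mL rabbit anti-H3K9me1 antibody.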
Starred values were filed as active, the others as inactive; ? = inconclusive; · = no result shown; ! = not active in a repeat; [ ] = another dose, or the depositor's remark. Unless noted, calls come from the whole dose curve; as a rule, active = well fitted inhibition curve with a large enough effect; inconclusive = small, poorly fitted or top-dose-only effect; inactive = no such curve, though single readings can be large or run the other way.

SMILES | PI5P4K alpha inh | HP1b chromo inh | BAZ2B inh | JMJD2A Tudor | L3MBTL1 inh | G9a block
Clc1ccc(-c2c[n+]3c(n2-c2ccccc2)SCC3)cc1 | 4 | 31% | -9% | -6% | 2% | 56µM*
Cc1ccc2c(c1)c1cccc3c1n2CCN3CCC(N)=O | -18 | ? | 40µM* | 50µM* | · | ?
COc1cc(/C=N/Nc2ccc(Cl)c(C(=O)O)c2)ccc1OC(=O)c1ccc(F)cc1 | -5 | 7% | ? | ? | · | ?
COc1ccc(N2CCN(C(=O)CCc3ccccc3)CC2)cc1 | 0 | 23% | -22% | -14% | · | 32µM*
C#CC(c1ccccc1)(c1ccccc1)n1ccnc1 | 3 | · | · | · | · | ·
CC(OC(=O)c1cccs1)C(=O)NCc1ccco1 (stereo unspecified) | -4 | 37% | 14% | -6% | -7% | -10%[59 µM]
CCCCn1c(N)c(N(CCOC)C(=O)c2ccco2)c(=O)[nH]c1=O | 4 | 30% | -1% | -16% | 9% | ?
CCOC1=NN(c2ccc(Cl)cc2)C(=O)/C1=C\N(C)C | 4 | 29% | -26% | -14% | 11% | 56µM*
COc1ccc(N2CCN(c3oc(Cc4ccccc4)nc3C#N)CC2)cc1 | · | -58% | 8.9µM* | 20µM* | -1% | ?
CN(CCC#N)C(=S)NC(=O)c1ccc(S(=O)(=O)N2CCOCC2)cc1 | ? | -10% | -20% | -22% | 2% | 11µM*
COc1cccc(C(=O)NCCS(=O)(=O)N2CCC3(CC2)OCCO3)c1 | -1 | 32% | 6% | -3% | -1% | 16µM*
COc1ccc(C(=O)N(Cc2ccc(N(C)C)cc2)Cc2ccco2)cc1Cl | · | ? | 20µM* | 35µM* | · | ?
Cc1cc(-c2ccc(S(=O)(=O)Nc3cccc(C)c3C)s2)on1 | · | 35% | 1% | 4% | · | -4%[59 µM]
O=C(C[C@H]1CC[C@@H]2[C@H](COC[C@H](O)CN2C(=O)c2cnccn2)O1)NCc1ccc(Cl)cc1 | -4 | · | · | · | · | ·
CCCCN(C)CCn1c(=S)[nH]c2ccc(N3CCOCC3)cc2c1=O | · | 18% | 3% | 28µM* | 2%[11.4 µM] | ?
COc1cc(OC)cc(C(=O)Nc2cccc(C(C)=O)c2)c1 | 1 | 22% | -1% | 2% | 34%[11.4 µM] | -42%[12.7 µM]
Cc1ccc(C)c2[nH]c(=O)c(CCNC(=O)c3ccc(Br)o3)cc12 | · | 39% | · | -19% | · | ·
Cc1cc(Nc2cc(Cl)ccc2C)n2nc(-c3ccccc3)nc2n1 | · | 39% | 5% | -2% | · | -19%[59 µM]
Cc1cc2c(s1)c1cnn(Cc3cccc(C(F)(F)F)c3F)c(=O)c1n2C | · | · | · | -28% | · | ·
CCOc1ccccc1C(=O)Nc1cc2c(cc1N1CCCCC1)n(C)c(=O)n2C | · | 7% | ? | -12% | · | ?
COc1cccc2cc(-c3csc(CCn4nc(C)cc4C)n3)c(=O)oc12 | -16 | -12% | -1% | -3%[11.4 µM] | 3% | 1%[12.7 µM]
O=C(CCSCc1cnn(-c2ccccc2)c1-n1cccc1)NCc1ccc(Cl)cc1 | · | 9% | -12% | -27% | · | -31%[59 µM]
NC(=O)Nc1ccc(Nc2ccccc2)cc1 | -30 | -9% | ? | -35% | -27% | 56µM*
CC(=O)C1=C(O)C(=O)N(CC#N)C1c1cccs1 (stereo unspecified) | 0 | 14% | -11% | 79µM* | 5% | -5%[59 µM]
Cc1nn(-c2ccccc2)c(Cl)c1/C=N/N1CCN(c2ccccn2)CC1 | 0 | 34% | -1% | 2% | -2% | 13%[0.0925 µM]
SMILES | PI5P4K alpha inh | HP1b chromo inh | BAZ2B inh | JMJD2A Tudor | L3MBTL1 inh | G9a block
Cc1ccc(-n2c(=O)c3c(C)c(C)sc3n(CC(=O)NCc3ccccc3)c2=O)cc1C | · | 29% | -18% | -2% | · | -4%[59 µM]
Cc1ccc(-c2nc3ccccn3c2Nc2ccc3c(c2)OCO3)cc1 | · | ? | 18µM* | 25µM* | · | 10µM*
CN(C)C=Nc1nonc1-c1ncn[nH]1 | 1 | 10% | -10% | 2.5µM* | 3% | 22µM*
COCCN(CC(=O)NCC1CCCO1)C(=O)CCC(=O)Nc1cc(C)on1 (stereo unspecified) | 0 | 11% | -6% | 0% | -2% | 24%
Cc1ccccc1C(=O)Nc1nc(-c2ccc(Br)cc2)ns1 | · | 49% | 3% | 14% | · | -1%[59 µM]
COc1ccc(N2C(S)=C(C#N)C(=O)NC2c2ccco2)cc1 (stereo unspecified) | -17 | 6% | -30% | -16% | 13% | 35µM*
COc1ccc(C(=O)Sc2nncc3ccccc23)cc1 | 0 | 11% | 71µM* | ? | -5% | 22µM*
CCN(C(=O)C(C)N1C(=O)/C(=C/c2ccco2)SC1=S)C1CCS(=O)(=O)C1 (stereo unspecified) | -68* | ? | 45µM* | 56µM* | · | 20µM*
O=C(O)c1c[nH]c2cc(C(F)(F)F)ccc2c1=O | -1 | 14% | 50µM* | 0% | -9% | 39%[0.501 µM]
O=C(Nc1nnc(S(=O)(=O)N2CCCCCC2)s1)c1ccccc1 | 1 | 49% | 8.9µM*! | 28µM*! | 5% | 16µM*!
CC(=O)c1sc(NC(=O)c2ccccc2F)nc1-c1ccccc1 | 0 | 25% | -2% | -8% | 16% | -26%
N#CN1CCC(N[S+](=O)([O-])c2cccc(F)c2)CC1 | · | · | · | -1% | · | ·
CC(C)C[C@@H](CNCC(=O)[C@H](Cc1ccccc1)NC(=O)c1[nH]cnc1C(=O)N[C@@H](C)CN)NC(=O)c1nc[nH]c1C(=O)N[C@@H](C)C(=O)O | -24 | 55% | · | 79µM* | · | ·
Cc1cc(Cl)c2c(c1)[C@]1(C(=O)N2)[C@@H]2C(=O)N(Cc3ccccc3)C(=O)[C@@H]2[C@@H]2CCCN21 | -8 | 18% | ? | -31%[57.1 µM] | -19% | 45µM*
CC(=O)Nc1ccc(NC(=O)CSc2nnc(NC(=O)c3ccc(Br)o3)s2)cc1 | -28 | 35% | ? | -20% | · | 16µM*
Cc1ccc(CN2CCSc3ccc(C(=O)NCc4ccco4)cc32)cc1 | 1 | -9% | -18% | -32% | · | 71µM*
O=C(NCCN1CCOCC1)NC1(C(F)(F)F)Oc2ccc(Cl)cc2O1 (stereo unspecified) | 8 | 34% | 2% | 40µM* | 5% | 10µM*
CCCCn1c(N)c(N(Cc2ccccc2OC)C(=O)c2cc(=O)[nH]c3ccccc23)c(=O)[nH]c1=O | -12 | 6% | 34% | -12% | 4% | 35µM*
N#Cc1ccccc1NC(=S)NC(=O)c1cccs1 | -56* | -7%[57 µM] | -13% | -25% | · | 11µM*
COC(=O)/C(=N\Nc1ccccc1)Sc1nnc(-c2ccc(OC)cc2)n1C | -5 | 24% | -5% | ? | 1% | 5µM*

High-throughput results from PubChem.
